Reference: the supplement of paper PMC10849652
The full data set covers some 8,800 targets. This sample favours those with a hit. About 0.5% of all pairs of compound and target were hits.

Tests used:
Assay in all cases: log2 fold change, soluble protein after heating vs DMSO (PISA); higher = thermal stabilisation; K562 lysate, 10 uM; active = over 0.2 and 3.5 SD of the protein, either way, in both replicates (recomputed)
[1] = compound: C1=CC=C(C=C1)[C@H](COC2=CC3=C(C=C2)NC(=O)N3)NC(=O)C4=CC=CN(C4=O)CC5=CC(=C(C=C5)F)F
Outline: (§1)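 To prepare the extract, K562 pellets were dounce-homogenised in PBS pH 7.4 with 1 mM MgCl2, giving crude material at 1 mg/mL protein. This was treated with 10 μM compound for 30 min, then heated in aliquots for 3 min over 48°C-58°C before pooling and addition of NP-40 to 0.5% at 4°C. Centrifugation at 21,000xg for 90 min left soluble protein in the supernatant, which TMTpro 16plex LC-MS/MS quantified with equalised channel sums. Results are log-two fold changes in thermal stability compared with solvent controls, from duplicates.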

[2] = compound: CC1=C(SC2=C1C(=N[C@H](C3=NN=C(N32)C)CC(=O)N)C4=CC=C(C=C4)Cl)C
Outline: as §1

[3] = compound: CC1=C2C(=CC=C1)N=C(N(C2=O)C3=CC=CC=C3C)CN4C=NC5=C(N=CN=C54)N
Outline: as §1

[4] = compound: Cc1sc2c(c1C)C(c1ccc(Cl)cc1)=N[C@@H](CC(=O)OC(C)(C)C)c1nnc(C)n1-2
Outline: as §1

[5] = compound: c1ccc([C@@H]2C[C@H]2NC2CCNCC2)cc1
Outline: as §1

Measured: log2 fold change

PRIM1 (UniProt P49642)
inactive: [1] 0.009 | [2] -0.051 | [3] -0.018 | [4] -0.006 | [5] 0.047

POLD3 (UniProt Q15054)
inactive: [1] -0.004 | [2] 0.002 | [3] 0.019 | [4] 0 | [5] 0.034

PI4K2B (UniProt Q8TCG2)
UniProt Q8TCG2, sequence (Q8TCG2 whole entry, looked up): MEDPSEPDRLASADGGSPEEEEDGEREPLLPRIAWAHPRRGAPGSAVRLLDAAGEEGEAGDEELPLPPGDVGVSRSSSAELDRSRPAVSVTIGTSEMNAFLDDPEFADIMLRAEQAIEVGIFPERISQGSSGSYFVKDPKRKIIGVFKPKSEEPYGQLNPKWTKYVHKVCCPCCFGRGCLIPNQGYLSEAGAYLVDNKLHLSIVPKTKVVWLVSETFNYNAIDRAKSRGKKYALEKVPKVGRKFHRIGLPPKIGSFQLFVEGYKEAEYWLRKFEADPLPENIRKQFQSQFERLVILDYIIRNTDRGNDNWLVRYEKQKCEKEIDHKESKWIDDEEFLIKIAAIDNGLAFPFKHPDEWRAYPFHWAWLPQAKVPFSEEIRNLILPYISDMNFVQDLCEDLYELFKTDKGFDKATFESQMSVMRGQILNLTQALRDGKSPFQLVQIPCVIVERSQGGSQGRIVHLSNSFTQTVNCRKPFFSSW
inactive: [1] -0.033 | [2] 0.048 | [3] 0.074 | [4] 0.068 | [5] 0.077

PTS (UniProt Q03393)
inactive: [1] -0.024 | [3] 0.032 | [4] -0.093 | [5] 0.022
active: [2] -0.274

PRKAR2B (UniProt P31323)
inactive: [1] -0.028 | [2] 0.018 | [3] 0.011 | [4] -0.002 | [5] 0.068

PPM1H (UniProt Q9ULR3)
inactive: [1] 0.011 | [2] -0.023 | [3] -0.008 | [4] 0.062 | [5] 0.05

PI4KA (UniProt P42356)
inactive: [1] -0.08 | [2] -0.012 | [3] 0.057 | [4] -0.019 | [5] -0.018

PWP2 (UniProt Q15269)
inactive: [1] -0.004 | [2] -0.042 | [3] -0.013 | [4] -0.048 | [5] 0.061

PKP3 isoform 2 (UniProt Q9Y446)
inactive: [1] -0.049 | [2] 0.014 | [3] 0.002 | [4] 0.062 | [5] -0.004

PCBD2 (UniProt Q9H0N5)
inactive: [1] -0.019 | [2] 0.048 | [3] 0.002 | [4] -0.011 | [5] -0.172

PFAS (UniProt O15067)
inactive: [1] 0.007 | [2] 0.017 | [3] 0.02 | [4] 0.042 | [5] 0.023

POMP (UniProt Q9Y244)
inactive: [1] 0.077 | [2] -0.053 | [3] 0.045 | [4] -0.036 | [5] 0.061

PPP2R5C isoform 2 (UniProt Q13362)
UniProt Q13362, sequence (Q13362 whole entry, looked up): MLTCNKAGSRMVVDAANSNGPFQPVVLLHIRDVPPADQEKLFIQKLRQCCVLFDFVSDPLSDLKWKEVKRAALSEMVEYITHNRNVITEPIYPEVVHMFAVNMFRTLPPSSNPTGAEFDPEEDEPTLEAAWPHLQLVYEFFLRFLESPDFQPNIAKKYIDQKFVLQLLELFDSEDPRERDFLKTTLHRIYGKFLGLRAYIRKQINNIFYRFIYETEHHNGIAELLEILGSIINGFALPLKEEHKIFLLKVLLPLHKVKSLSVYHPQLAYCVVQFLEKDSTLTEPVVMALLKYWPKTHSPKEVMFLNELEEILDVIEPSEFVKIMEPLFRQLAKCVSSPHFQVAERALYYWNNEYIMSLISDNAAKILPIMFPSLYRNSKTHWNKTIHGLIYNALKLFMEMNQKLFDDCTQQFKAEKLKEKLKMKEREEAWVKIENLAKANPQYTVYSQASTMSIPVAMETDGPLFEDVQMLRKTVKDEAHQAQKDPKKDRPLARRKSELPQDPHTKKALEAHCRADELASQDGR
inactive: [1] -0.016 | [2] 0.224 | [3] 0.004 | [4] -0.136 | [5] 0.026

PCIF1 (UniProt Q9H4Z3)
inactive: [1] -0.015 | [2] -0.013 | [3] 0.026 | [4] 0.066 | [5] -0.111

PHKA2 (UniProt P46019)
UniProt P46019, sequence (P46019 whole entry, looked up): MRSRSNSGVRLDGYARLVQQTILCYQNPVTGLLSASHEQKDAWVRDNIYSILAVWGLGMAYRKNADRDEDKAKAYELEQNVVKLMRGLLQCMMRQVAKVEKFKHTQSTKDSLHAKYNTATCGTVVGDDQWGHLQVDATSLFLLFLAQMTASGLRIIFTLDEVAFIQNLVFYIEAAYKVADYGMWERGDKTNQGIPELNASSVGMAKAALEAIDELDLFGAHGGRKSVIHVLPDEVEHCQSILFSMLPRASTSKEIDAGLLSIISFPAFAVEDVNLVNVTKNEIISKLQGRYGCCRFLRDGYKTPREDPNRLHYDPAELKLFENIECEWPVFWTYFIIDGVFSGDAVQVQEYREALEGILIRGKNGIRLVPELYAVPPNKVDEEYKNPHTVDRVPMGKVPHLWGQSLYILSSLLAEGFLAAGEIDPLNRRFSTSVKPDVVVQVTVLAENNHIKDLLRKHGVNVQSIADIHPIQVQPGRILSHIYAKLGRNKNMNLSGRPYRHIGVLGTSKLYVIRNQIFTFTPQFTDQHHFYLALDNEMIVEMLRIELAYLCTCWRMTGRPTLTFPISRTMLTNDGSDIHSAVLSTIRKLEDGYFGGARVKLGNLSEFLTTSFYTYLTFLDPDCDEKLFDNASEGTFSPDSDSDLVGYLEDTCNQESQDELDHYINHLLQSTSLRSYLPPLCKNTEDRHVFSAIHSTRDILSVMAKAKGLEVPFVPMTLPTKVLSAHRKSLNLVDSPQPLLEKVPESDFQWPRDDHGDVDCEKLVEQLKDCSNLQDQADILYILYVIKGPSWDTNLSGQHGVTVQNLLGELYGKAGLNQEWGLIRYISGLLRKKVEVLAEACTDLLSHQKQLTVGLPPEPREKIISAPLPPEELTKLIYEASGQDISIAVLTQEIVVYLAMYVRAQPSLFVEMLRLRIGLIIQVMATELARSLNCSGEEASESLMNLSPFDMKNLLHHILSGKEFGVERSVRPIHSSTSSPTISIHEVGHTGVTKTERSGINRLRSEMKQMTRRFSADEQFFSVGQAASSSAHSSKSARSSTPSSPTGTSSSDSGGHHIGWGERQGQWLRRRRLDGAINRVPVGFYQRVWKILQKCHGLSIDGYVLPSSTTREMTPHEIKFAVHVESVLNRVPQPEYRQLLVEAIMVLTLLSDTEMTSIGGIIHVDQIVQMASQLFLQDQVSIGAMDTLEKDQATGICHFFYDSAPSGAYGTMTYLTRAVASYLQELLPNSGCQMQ
inactive: [1] -0.111 | [2] 0.028 | [3] 0.052 | [4] 0.021 | [5] 0.038

PPP2R5C isoform 4 (UniProt Q13362)
inactive: [1] -0.057 | [2] 0.003 | [3] 0.021 | [4] -0.103 | [5] 0.021

PI4KB (UniProt Q9UBF8)
inactive: [1] 0.022 | [2] -0.006 | [3] -0.019 | [4] -0.005 | [5] 0.002

PWP1 (UniProt Q13610)
inactive: [1] 0.041 | [2] -0.041 | [3] -0.052 | [4] -0.004 | [5] 0.088

PRKCA (UniProt P17252)
inactive: [1] 0.01 | [2] -0.012 | [3] -0.061 | [4] 0.021 | [5] 0.089

PIP4K2A (UniProt P48426)
inactive: [1] -0.093 | [2] -0.053 | [3] -0.041 | [4] -0.05 | [5] -0.106

PRKAR2A (UniProt P13861)
inactive: [1] 0.009 | [2] 0.012 | [3] 0.038 | [4] -0.011 | [5] 0.027

PHGDH (UniProt O43175)
inactive: [1] -0.014 | [2] 0.017 | [3] 0.047 | [4] 0.046 | [5] 0.052

PSMB9 (UniProt P28065)
UniProt P28065, sequence (P28065 whole entry, looked up): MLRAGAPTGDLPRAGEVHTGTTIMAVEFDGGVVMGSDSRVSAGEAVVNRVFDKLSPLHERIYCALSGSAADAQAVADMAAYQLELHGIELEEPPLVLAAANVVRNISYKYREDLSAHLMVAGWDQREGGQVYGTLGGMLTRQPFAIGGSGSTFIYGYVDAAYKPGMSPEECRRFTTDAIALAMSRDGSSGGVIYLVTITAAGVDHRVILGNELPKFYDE
inactive: [1] 0.074 | [2] 0.159 | [3] 0.111 | [4] -0.095 | [5] -0.013

PDCD4 (UniProt Q53EL6)
UniProt Q53EL6, sequence (Q53EL6 whole entry, looked up): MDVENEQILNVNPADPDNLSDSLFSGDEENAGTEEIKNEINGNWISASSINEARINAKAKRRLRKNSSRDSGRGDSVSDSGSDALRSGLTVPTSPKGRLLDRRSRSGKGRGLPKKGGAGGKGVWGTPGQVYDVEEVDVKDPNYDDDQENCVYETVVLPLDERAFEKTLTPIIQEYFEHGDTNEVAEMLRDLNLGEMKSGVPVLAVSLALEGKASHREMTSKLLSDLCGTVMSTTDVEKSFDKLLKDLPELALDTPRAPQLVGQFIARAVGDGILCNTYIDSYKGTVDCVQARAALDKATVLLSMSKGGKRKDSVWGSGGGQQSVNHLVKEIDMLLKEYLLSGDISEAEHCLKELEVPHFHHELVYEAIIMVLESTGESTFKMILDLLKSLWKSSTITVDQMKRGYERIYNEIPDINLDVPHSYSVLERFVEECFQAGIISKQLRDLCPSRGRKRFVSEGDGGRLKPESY
inactive: [1] -0.026 | [2] 0.005 | [3] -0.007 | [4] 0.002 | [5] 0.001

PFDN2 (UniProt Q9UHV9)
inactive: [1] 0.044 | [2] -0.055 | [3] -0.016 | [4] -0.008 | [5] 0.063

PELO (UniProt Q9BRX2)
inactive: [1] -0.014 | [2] 0.05 | [3] 0.034 | [4] 0.087 | [5] 0.27

PDS5A (UniProt Q29RF7)
inactive: [1] -0.049 | [2] -0.031 | [3] 0.017 | [4] -0.011 | [5] 0.019

PRKCSH (UniProt K7ELL7)
inactive: [1] 0.045 | [2] -0.027 | [3] -0.157 | [4] -0.112 | [5] -0.048

PIK3R1 (UniProt P27986)
UniProt P27986, sequence (P27986 whole entry, looked up): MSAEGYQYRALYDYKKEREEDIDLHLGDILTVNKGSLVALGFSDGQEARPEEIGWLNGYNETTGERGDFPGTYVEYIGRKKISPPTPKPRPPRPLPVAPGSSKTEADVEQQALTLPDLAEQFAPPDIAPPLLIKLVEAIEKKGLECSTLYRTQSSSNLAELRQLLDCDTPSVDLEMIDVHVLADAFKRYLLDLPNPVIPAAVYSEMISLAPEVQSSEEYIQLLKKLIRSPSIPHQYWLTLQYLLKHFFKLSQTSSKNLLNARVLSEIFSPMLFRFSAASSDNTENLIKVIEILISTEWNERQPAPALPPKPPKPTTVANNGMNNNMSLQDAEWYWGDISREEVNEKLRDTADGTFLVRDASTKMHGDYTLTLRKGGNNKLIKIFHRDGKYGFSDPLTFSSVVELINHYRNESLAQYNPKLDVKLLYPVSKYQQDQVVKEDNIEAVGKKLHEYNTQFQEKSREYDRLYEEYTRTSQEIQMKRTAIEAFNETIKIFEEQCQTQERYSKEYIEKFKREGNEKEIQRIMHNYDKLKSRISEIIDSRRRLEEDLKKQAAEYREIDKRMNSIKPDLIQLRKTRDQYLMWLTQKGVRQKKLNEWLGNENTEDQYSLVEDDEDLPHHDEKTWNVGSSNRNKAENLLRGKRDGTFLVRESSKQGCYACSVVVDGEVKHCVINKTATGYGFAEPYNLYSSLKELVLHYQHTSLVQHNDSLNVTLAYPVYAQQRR
inactive: [1] -0.014 | [2] -0.065 | [3] 0.313 | [4] -0.024 | [5] -0.007

PHKG2 (UniProt P15735)
inactive: [1] 0.039 | [2] -0.038 | [3] -0.037 | [4] -0.002 | [5] -0.022

PRKAB2 (UniProt O43741)
inactive: [1] 0.1 | [2] -0.012 | [3] 0.009 | [4] -0.047 | [5] -0.418

PRMT7 (UniProt Q9NVM4)
UniProt Q9NVM4, sequence (Q9NVM4 whole entry, looked up): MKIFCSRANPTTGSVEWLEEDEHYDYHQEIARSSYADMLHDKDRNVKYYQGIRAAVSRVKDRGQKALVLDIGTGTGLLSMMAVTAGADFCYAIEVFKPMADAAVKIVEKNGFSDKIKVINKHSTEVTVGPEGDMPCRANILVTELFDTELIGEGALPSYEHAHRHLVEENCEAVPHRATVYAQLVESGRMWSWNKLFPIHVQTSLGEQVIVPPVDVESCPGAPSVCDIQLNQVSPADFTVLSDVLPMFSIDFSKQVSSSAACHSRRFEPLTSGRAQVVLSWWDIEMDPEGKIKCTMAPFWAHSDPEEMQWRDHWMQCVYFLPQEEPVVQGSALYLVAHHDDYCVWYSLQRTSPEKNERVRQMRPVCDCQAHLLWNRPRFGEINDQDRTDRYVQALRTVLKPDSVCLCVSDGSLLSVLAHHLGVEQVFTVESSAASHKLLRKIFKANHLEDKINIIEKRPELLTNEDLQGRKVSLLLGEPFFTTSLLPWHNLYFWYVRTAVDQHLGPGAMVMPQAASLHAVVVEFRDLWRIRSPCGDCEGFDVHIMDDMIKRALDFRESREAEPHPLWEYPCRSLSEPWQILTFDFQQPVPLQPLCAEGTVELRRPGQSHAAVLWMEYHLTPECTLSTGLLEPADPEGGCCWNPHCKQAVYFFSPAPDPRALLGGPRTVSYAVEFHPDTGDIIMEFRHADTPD
inactive: [1] -0.002 | [2] -0.029 | [3] 0.009 | [4] -0.039 | [5] 0.014

POLR3E (UniProt Q9NVU0)
inactive: [1] -0.031 | [2] -0.003 | [3] -0.001 | [4] -0.002 | [5] -0.012

PIAS2 (UniProt O75928)
inactive: [3] 0.001 | [4] 0.046

PFN1 (UniProt I3L3D5)
inactive: [1] 0.007 | [2] 0.065 | [5] 0.164

PUF60 isoform 2 (UniProt Q9UHX1)
UniProt Q9UHX1, sequence (Q9UHX1 whole entry, looked up): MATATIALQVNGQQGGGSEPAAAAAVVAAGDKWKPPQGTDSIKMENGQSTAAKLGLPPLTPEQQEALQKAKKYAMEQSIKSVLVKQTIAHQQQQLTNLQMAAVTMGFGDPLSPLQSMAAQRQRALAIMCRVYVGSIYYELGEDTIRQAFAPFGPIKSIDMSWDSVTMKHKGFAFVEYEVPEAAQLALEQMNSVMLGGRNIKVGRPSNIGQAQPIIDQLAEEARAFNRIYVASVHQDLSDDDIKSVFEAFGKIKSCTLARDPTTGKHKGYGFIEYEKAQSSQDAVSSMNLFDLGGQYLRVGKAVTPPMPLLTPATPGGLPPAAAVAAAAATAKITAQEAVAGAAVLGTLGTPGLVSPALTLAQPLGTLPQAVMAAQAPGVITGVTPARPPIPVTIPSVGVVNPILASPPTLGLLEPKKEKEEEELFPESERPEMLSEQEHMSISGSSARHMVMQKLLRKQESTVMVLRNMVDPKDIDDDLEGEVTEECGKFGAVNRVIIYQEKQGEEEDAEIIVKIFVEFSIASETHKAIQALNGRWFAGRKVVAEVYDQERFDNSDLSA
inactive: [1] 0.091 | [2] 0.109 | [3] 0.035 | [5] 0.238

PTGS1 isoform 6 (UniProt P23219)
inactive: [1] -0.007 | [2] -0.035 | [3] 0.077 | [4] -0.026 | [5] -0.11

PUS1 (UniProt Q9Y606)
inactive: [1] 0 | [2] 0.014 | [3] 0.013 | [4] -0.024 | [5] 0.029

PRKD3 (UniProt O94806)
inactive: [1] 0.035 | [2] 0 | [3] 0.206 | [5] -0.386

PLXND1 (UniProt Q9Y4D7)
inactive: [1] -0.039 | [2] 0.082 | [4] 0.029

PPP2R5C isoform 5 (UniProt Q13362)
inactive: [1] -0.068 | [2] 0.011 | [3] -0.02 | [4] -0.024 | [5] 0.071

PHACTR4 isoform 2 (UniProt Q8IZ21)
inactive: [1] 0.03 | [2] 0 | [3] 0.014 | [4] 0.028 | [5] 0.264

PDE4DIP (UniProt E9PS60)
inactive: [3] 0.074 | [4] -0.12 | [5] -0.257

PTK2 isoform 2 (UniProt Q05397)
inactive: [1] 0.07 | [2] 0.081 | [4] -0.324

PDIA4, A0A499FI48
inactive: [4] 0.083 | [5] 0.564

PIGO (UniProt Q8TEQ8)
inactive: [1] -0.098 | [2] -0.058 | [3] -0.014 | [4] -0.023 | [5] 0.039

PYGO2 (UniProt Q9BRQ0)
inactive: [1] 0.064 | [2] 0.031 | [4] 0.024 | [5] 0.011

PDPK1 (UniProt O15530)
inactive: [2] 0 | [3] -0.035 | [4] 0.022 | [5] -0.069

POLR2F (UniProt U3KPV3)
inactive: [4] -0.113

PPP1R11 (UniProt O60927)
inactive: [1] -0.025 | [2] -0.095 | [4] 0.014 | [5] 0.001

POC5 (UniProt Q8NA72)
inactive: [1] 0.016 | [2] -0.052 | [3] 0.161 | [4] 0.17 | [5] -0.097

POM121C (UniProt A8CG34)
inactive: [1] 0.058 | [2] 0.042 | [5] -0.02

PIP5K1A (UniProt Q99755)
inactive: [1] -0.058 | [2] 0.067 | [4] 0.059 | [5] -0.096

PPME1 (UniProt Q9Y570)
inactive: [1] 0.057 | [2] -0.02 | [4] 0.06

PHKG1 isoform 2 (UniProt Q16816)
inactive: [3] -0.375 | [4] -0.054 | [5] -0.493

PRKCSH isoform 2 (UniProt P14314)
inactive: [1] 0.084 | [2] -0.09 | [3] -0.067 | [4] -0.128 | [5] -0.33

PHGDH, A0A286YFE1
inactive: [1] 0.061 | [2] -0.111 | [4] -0.095

POLR2G (UniProt P62487)
inactive: [1] 0.018 | [2] 0.021 | [3] -0.003 | [4] 0.007 | [5] -0.108
